Experimental data as given in article PMC11006913.

Columns and labels:
Assay in all cases: PBM; 200 nM protein, PBS
Details in all cases: dsDNA, one strand shown
[1] = biological target: HOXB6 (Homo sapiens, UniProt P17509 132-218, K202E)
[2] = biological target: VAX1 (Homo sapiens, UniProt Q5SQQ9 86-172, K157R)
[3] = biological target: HOXB6 (Homo sapiens, UniProt P17509 132-218)
[4] = biological target: HOXB9 (Homo sapiens, UniProt P17482 171-250)
[5] = biological target: PROP1 (Homo sapiens, UniProt O75360 56-141)
[6] = biological target: PROP1 (Homo sapiens, UniProt O75360 56-141, R99H)
[7] = biological target: HOXB9 (Homo sapiens, UniProt P17482 171-250, R186Q)
[8] = biological target: PROP1 (Homo sapiens, UniProt O75360 56-141, F88S)
[9] = biological target: PRRX1 (Homo sapiens, UniProt P54821 80-166, F113S)
[10] = biological target: SHOX (Homo sapiens, UniProt O15266 103-189, R173C)
[11] = biological target: HOXA2 (Homo sapiens, UniProt O43364 129-215, R185T)
[12] = biological target: HOXA2 (Homo sapiens, UniProt O43364 129-215, R185K)
[13] = biological target: HOXA2 (Homo sapiens, UniProt O43364 129-215, Y150S)
[14] = biological target: HOXA2 (Homo sapiens, UniProt O43364 129-215)
[15] = biological target: HESX1 (Homo sapiens, UniProt Q9UBX0 95-180, R165K)
[16] = biological target: HESX1 (Homo sapiens, UniProt Q9UBX0 95-180)
[17] = biological target: MSX2 (Homo sapiens, UniProt P35548 130-214, R199I)
[18] = biological target: MSX2 (Homo sapiens, UniProt P35548 130-214)
[19] = biological target: MSX2 (Homo sapiens, UniProt P35548 130-214, F161Y)
[20] = biological target: HESX1 (Homo sapiens, UniProt Q9UBX0 95-180, F115L)
HESX1 (Homo sapiens, UniProt Q9UBX0 95-180, F115L), sequence (Q9UBX0 95-180 F115L): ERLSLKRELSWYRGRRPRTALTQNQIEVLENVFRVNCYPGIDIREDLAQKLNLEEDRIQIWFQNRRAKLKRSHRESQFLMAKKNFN

HOXA2 (Homo sapiens, UniProt O43364 129-215, R185K), sequence (O43364 129-215 R185K): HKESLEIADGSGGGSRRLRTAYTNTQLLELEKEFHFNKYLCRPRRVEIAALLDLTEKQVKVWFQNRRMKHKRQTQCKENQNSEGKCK
HOXB6 (Homo sapiens, UniProt P17509 132-218), sequence (P17509 132-218): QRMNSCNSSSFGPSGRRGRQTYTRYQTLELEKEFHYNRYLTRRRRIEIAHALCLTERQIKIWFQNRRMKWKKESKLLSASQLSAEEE
HOXB6 (Homo sapiens, UniProt P17509 132-218, K202E), sequence (P17509 132-218 K202E): as the sequence (P17509 132-218) above, with K71E counted along it
MSX2 (Homo sapiens, UniProt P35548 130-214), sequence (P35548 130-214): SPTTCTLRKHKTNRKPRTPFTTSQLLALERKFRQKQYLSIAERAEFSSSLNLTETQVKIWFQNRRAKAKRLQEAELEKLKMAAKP
HOXA2 (Homo sapiens, UniProt O43364 129-215, Y150S), sequence (O43364 129-215 Y150S): as the sequence (O43364 129-215 R185K) above, with Y22S, K57R counted along it
HOXB9 (Homo sapiens, UniProt P17482 171-250, R186Q), sequence (P17482 171-250 R186Q): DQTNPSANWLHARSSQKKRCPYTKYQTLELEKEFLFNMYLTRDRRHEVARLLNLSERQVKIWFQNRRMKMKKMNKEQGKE
VAX1, sequence (Q5SQQ9 86-172 K157R): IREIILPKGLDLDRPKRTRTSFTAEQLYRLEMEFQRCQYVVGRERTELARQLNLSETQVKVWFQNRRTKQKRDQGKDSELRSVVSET
MSX2 (Homo sapiens, UniProt P35548 130-214, F161Y), sequence (P35548 130-214 F161Y): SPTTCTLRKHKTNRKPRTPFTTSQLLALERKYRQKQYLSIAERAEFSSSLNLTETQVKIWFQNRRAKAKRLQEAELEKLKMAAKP
HOXB9 (Homo sapiens, UniProt P17482 171-250), sequence (P17482 171-250): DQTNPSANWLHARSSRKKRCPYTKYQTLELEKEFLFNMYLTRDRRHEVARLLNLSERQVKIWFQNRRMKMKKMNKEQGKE
MSX2 (Homo sapiens, UniProt P35548 130-214, R199I), sequence (P35548 130-214 R199I): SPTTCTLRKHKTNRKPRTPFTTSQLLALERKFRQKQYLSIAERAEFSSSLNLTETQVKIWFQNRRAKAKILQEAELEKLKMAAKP
PRRX1, sequence (P54821 80-166 F113S): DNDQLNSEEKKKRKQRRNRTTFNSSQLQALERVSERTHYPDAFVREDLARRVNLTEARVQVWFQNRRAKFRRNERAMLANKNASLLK
HOXA2 (Homo sapiens, UniProt O43364 129-215, R185T), sequence (O43364 129-215 R185T): as the sequence (O43364 129-215 R185K) above, with K57T counted along it
HOXA2 (Homo sapiens, UniProt O43364 129-215), sequence (O43364 129-215): as the sequence (O43364 129-215 R185K) above, with K57R counted along it
PROP1 (Homo sapiens, UniProt O75360 56-141, R99H), sequence (O75360 56-141 R99H): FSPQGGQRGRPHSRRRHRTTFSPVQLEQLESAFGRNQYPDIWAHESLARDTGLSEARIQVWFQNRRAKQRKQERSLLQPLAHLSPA
SHOX, sequence (O15266 103-189 R173C): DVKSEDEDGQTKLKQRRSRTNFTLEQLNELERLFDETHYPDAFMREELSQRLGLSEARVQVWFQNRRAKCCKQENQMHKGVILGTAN
PROP1 (Homo sapiens, UniProt O75360 56-141), sequence (O75360 56-141): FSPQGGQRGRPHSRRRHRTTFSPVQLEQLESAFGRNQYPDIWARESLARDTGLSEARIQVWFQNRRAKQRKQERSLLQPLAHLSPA
PROP1 (Homo sapiens, UniProt O75360 56-141, F88S), sequence (O75360 56-141 F88S): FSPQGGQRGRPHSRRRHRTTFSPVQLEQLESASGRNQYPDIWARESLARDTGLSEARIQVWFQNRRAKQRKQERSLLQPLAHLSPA
HESX1 (Homo sapiens, UniProt Q9UBX0 95-180), sequence (Q9UBX0 95-180): as the sequence (Q9UBX0 95-180 F115L) above, with L21F counted along it
HESX1 (Homo sapiens, UniProt Q9UBX0 95-180, R165K), sequence (Q9UBX0 95-180 R165K): as the sequence (Q9UBX0 95-180 F115L) above, with L21F, R71K counted along it

ACGGCGGC
binding signal [1]: 8.91 upbm affinity estimate (log intensity, higher = more binding, comparable within an allelic series)
binding signal [2]: 7.25 upbm affinity estimate (log intensity, higher = more binding, comparable within an allelic series)
binding signal [3]: 9.12 upbm affinity estimate (log intensity, higher = more binding, comparable within an allelic series)

CGCCCGAG
binding signal [4]: 8.15 upbm affinity estimate (log intensity, higher = more binding, comparable within an allelic series)
binding signal [5]: 6.84 upbm affinity estimate (log intensity, higher = more binding, comparable within an allelic series)
binding signal [6]: 6.77 upbm affinity estimate (log intensity, higher = more binding, comparable within an allelic series)
binding signal [7]: 8.29 upbm affinity estimate (log intensity, higher = more binding, comparable within an allelic series)
binding signal [8]: 6.6 upbm affinity estimate (log intensity, higher = more binding, comparable within an allelic series)

ACGCGCAG
binding signal [9]: 9.07 upbm affinity estimate (log intensity, higher = more binding, comparable within an allelic series)
binding signal [10]: 7.17 upbm affinity estimate (log intensity, higher = more binding, comparable within an allelic series)

CACGCGTG
binding signal [9]: 9.36 upbm affinity estimate (log intensity, higher = more binding, comparable within an allelic series)

GCACTTAA
binding signal [1]: 9.75 upbm affinity estimate (log intensity, higher = more binding, comparable within an allelic series)
binding signal [11]: 10.2 upbm affinity estimate (log intensity, higher = more binding, comparable within an allelic series)
binding signal [12]: 12.3 upbm affinity estimate (log intensity, higher = more binding, comparable within an allelic series)
binding signal [13]: 10.8 upbm affinity estimate (log intensity, higher = more binding, comparable within an allelic series)
binding signal [14]: 10.4 upbm affinity estimate (log intensity, higher = more binding, comparable within an allelic series)
binding signal [3]: 10.9 upbm affinity estimate (log intensity, higher = more binding, comparable within an allelic series)

AATTAGCT
binding signal [15]: 11.6 upbm affinity estimate (log intensity, higher = more binding, comparable within an allelic series)
binding signal [9]: 11.1 upbm affinity estimate (log intensity, higher = more binding, comparable within an allelic series)
binding signal [16]: 11.6 upbm affinity estimate (log intensity, higher = more binding, comparable within an allelic series)
binding signal [17]: 12.3 upbm affinity estimate (log intensity, higher = more binding, comparable within an allelic series)
binding signal [10]: 9.43 upbm affinity estimate (log intensity, higher = more binding, comparable within an allelic series)
binding signal [18]: 13.3 upbm affinity estimate (log intensity, higher = more binding, comparable within an allelic series)
binding signal [5]: 11 upbm affinity estimate (log intensity, higher = more binding, comparable within an allelic series)
binding signal [6]: 10.9 upbm affinity estimate (log intensity, higher = more binding, comparable within an allelic series)
binding signal [8]: 7.6 upbm affinity estimate (log intensity, higher = more binding, comparable within an allelic series)
binding signal [19]: 12.9 upbm affinity estimate (log intensity, higher = more binding, comparable within an allelic series)
binding signal [20]: 7.79 upbm affinity estimate (log intensity, higher = more binding, comparable within an allelic series)
binding signal [2]: 12.4 upbm affinity estimate (log intensity, higher = more binding, comparable within an allelic series)

CCGGTGGC
binding signal [17]: 9.47 upbm affinity estimate (log intensity, higher = more binding, comparable within an allelic series)
binding signal [18]: 9.56 upbm affinity estimate (log intensity, higher = more binding, comparable within an allelic series)
binding signal [19]: 9.58 upbm affinity estimate (log intensity, higher = more binding, comparable within an allelic series)
binding signal [2]: 7.27 upbm affinity estimate (log intensity, higher = more binding, comparable within an allelic series)

CCAGCCAG
binding signal [4]: 8.34 upbm affinity estimate (log intensity, higher = more binding, comparable within an allelic series)
binding signal [7]: 8.39 upbm affinity estimate (log intensity, higher = more binding, comparable within an allelic series)

CGTGCACG
binding signal [9]: 9.62 upbm affinity estimate (log intensity, higher = more binding, comparable within an allelic series)
binding signal [4]: 8.75 upbm affinity estimate (log intensity, higher = more binding, comparable within an allelic series)
binding signal [7]: 8.57 upbm affinity estimate (log intensity, higher = more binding, comparable within an allelic series)

CATGCGCC
binding signal [4]: 8.56 upbm affinity estimate (log intensity, higher = more binding, comparable within an allelic series)
binding signal [7]: 8.56 upbm affinity estimate (log intensity, higher = more binding, comparable within an allelic series)

GCGACGCC
binding signal [11]: 7.22 upbm affinity estimate (log intensity, higher = more binding, comparable within an allelic series)
binding signal [12]: 10.4 upbm affinity estimate (log intensity, higher = more binding, comparable within an allelic series)
binding signal [13]: 10.6 upbm affinity estimate (log intensity, higher = more binding, comparable within an allelic series)
binding signal [14]: 7.31 upbm affinity estimate (log intensity, higher = more binding, comparable within an allelic series)
binding signal [2]: 7.22 upbm affinity estimate (log intensity, higher = more binding, comparable within an allelic series)

CTGGCCAG
binding signal [17]: 9.71 upbm affinity estimate (log intensity, higher = more binding, comparable within an allelic series)
binding signal [18]: 9.79 upbm affinity estimate (log intensity, higher = more binding, comparable within an allelic series)
binding signal [19]: 9.83 upbm affinity estimate (log intensity, higher = more binding, comparable within an allelic series)

ATAATGGG
binding signal [1]: 9.9 upbm affinity estimate (log intensity, higher = more binding, comparable within an allelic series)
binding signal [3]: 11.8 upbm affinity estimate (log intensity, higher = more binding, comparable within an allelic series)

CACGGGCC
binding signal [11]: 6.97 upbm affinity estimate (log intensity, higher = more binding, comparable within an allelic series)
binding signal [17]: 9.44 upbm affinity estimate (log intensity, higher = more binding, comparable within an allelic series)
binding signal [12]: 10.1 upbm affinity estimate (log intensity, higher = more binding, comparable within an allelic series)
binding signal [18]: 9.39 upbm affinity estimate (log intensity, higher = more binding, comparable within an allelic series)
binding signal [19]: 9.46 upbm affinity estimate (log intensity, higher = more binding, comparable within an allelic series)
binding signal [13]: 10.3 upbm affinity estimate (log intensity, higher = more binding, comparable within an allelic series)
binding signal [14]: 6.84 upbm affinity estimate (log intensity, higher = more binding, comparable within an allelic series)

CGGCGCCG
binding signal [9]: 9.2 upbm affinity estimate (log intensity, higher = more binding, comparable within an allelic series)
